Data taken from PubChem BioAssay AID1159580 (chemical genetic matrix, 2015).
Among all 5,500 compounds or so, about 2,000 (36%) were called active. Not shown: some 18% with an inconclusive outcome. Cut-off read from the data, not from the text of the source: active = normalized growth mostly below about 0.91 (no sharp cut-off); inconclusive = no clear call, values can overlap the other calls; inactive = mostly above about 0.92. Some of the results follow.

Assay: chemical genetic growth profiling, strain panel (AID 1159580);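 note: tested at 20 µM; growth read once vehicle control cultures reached saturation at 30 °C; 1 = growth at the plate median or of vehicle wells; lower values mean less growth of the strain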
Conditions: growth OD

Measured: normalized growth

O=C(c1ccccc1)c1ccc2n1CCC2C(=O)O (stereo not drawn)
inactive: S. cerevisiae deletion strains, locus YKL009W, strain mrt4, hits give low values 0.962 | S. cerevisiae deletion strains, locus YKL068W, hits give low values 0.979 | S. cerevisiae deletion strains, locus YKL085W, strain MDH1 (second series), hits give low values 0.99 | S. cerevisiae deletion strains, locus YKL085W, strain MDH1, hits give low values 0.99 | S. cerevisiae deletion strains, locus YKL160W, strain elf1, hits give low values 1.03 | S. cerevisiae deletion strains, locus YKL190W, strain CNB1, hits give low values 0.999 | S. cerevisiae deletion strains, locus YKR001C, strain vps1, hits give low values 0.98 | S. cerevisiae deletion strains, locus YKR026C, strain gcn3, hits give low values 1 | S. cerevisiae deletion strains, locus YKR091W, strain srl3, hits give low values 0.961 | S. cerevisiae deletion strains, locus YLL001W, strain dnm1, hits give low values 1.01 | S. cerevisiae deletion strains, locus YLL026W, hits give low values 0.999 | S. cerevisiae deletion strains, locus YLL041C, strain sdh2, hits give low values 0.995 | S. cerevisiae deletion strains, locus YLR027C, strain aat2, hits give low values 0.99 | S. cerevisiae deletion strains, locus YLR039C, strain RIC1, hits give low values 1 | S. cerevisiae deletion strains, locus YLR058C, strain SHM2, hits give low values 1 | S. cerevisiae deletion strains, locus YLR102C, strain apc9, hits give low values 0.974 | S. cerevisiae deletion strains, locus YLR113W, strain HOG1, hits give low values 1.01 | S. cerevisiae deletion strains, locus YLR221C, strain rsa3, hits give low values 1.01 | S. cerevisiae deletion strains, locus YLR258W, strain gsy2, hits give low values 0.985 | S. cerevisiae deletion strains, locus YLR262C, strain YPT6 (second series), hits give low values 0.996 | S. cerevisiae deletion strains, locus YLR262C, strain YPT6, hits give low values 0.965 | S. cerevisiae deletion strains, locus YLR268W, strain sec22, hits give low values 0.97 | S. cerevisiae deletion strains, locus YLR320W, strain mms22, hits give low values 0.966 | S. cerevisiae deletion strains, locus YLR330W, strain CHS5, hits give low values 0.989 | S. cerevisiae deletion strains, locus YLR342W, strain FKS1 (second series), hits give low values 0.998 | S. cerevisiae deletion strains, locus YLR342W, strain FKS1, hits give low values 1 | S. cerevisiae deletion strains, locus YLR357W, strain rsc2, hits give low values 1.02 | S. cerevisiae deletion strains, locus YLR370C, strain arc18, hits give low values 1.01 | S. cerevisiae deletion strains, locus YLR371W, strain rom2, hits give low values 0.962 | S. cerevisiae deletion strains, locus YLR384C, strain iki3, hits give low values 0.998 | S. cerevisiae deletion strains, locus YLR418C, strain cdc73, hits give low values 0.987 | S. cerevisiae deletion strains, locus YML016C, strain PPZ1, hits give low values 0.998 | S. cerevisiae deletion strains, locus YML032C, strain rad52, hits give low values 0.991 | S. cerevisiae deletion strains, locus YML120C, strain ndi1, hits give low values 1.01 | S. cerevisiae deletion strains, locus YML124C, strain tub3, hits give low values 0.982 | S. cerevisiae deletion strains, locus YMR058W, strain fet3, hits give low values 0.978 | S. cerevisiae deletion strains, locus YMR078C, strain ctf18, hits give low values 0.968 | S. cerevisiae deletion strains, locus YMR125W, strain sto1, hits give low values 1.01 | S. cerevisiae deletion strains, locus YMR129W, hits give low values 0.995 | S. cerevisiae deletion strains, locus YMR205C, strain PFK2, hits give low values 1.01 | S. cerevisiae deletion strains, locus YMR223W, strain ubp8, hits give low values 0.972 | S. cerevisiae deletion strains, locus YMR231W, strain pep5, hits give low values 1 | S. cerevisiae deletion strains, locus YMR307W, strain GAS1, hits give low values 0.985 | S. cerevisiae deletion strains, locus YNL067W, strain RPL9B, hits give low values 1.02 | S. cerevisiae deletion strains, locus YNL071W, strain lat1, hits give low values 0.977 | S. cerevisiae deletion strains, locus YNL128W, strain TEP1, hits give low values 0.996 | S. cerevisiae deletion strains, locus YNL153C, strain GIM3, hits give low values 0.998 | S. cerevisiae deletion strains, locus YNL175C, strain NOP13, hits give low values 1 | S. cerevisiae deletion strains, locus YNL183C, strain NPR1, hits give low values 0.973 | S. cerevisiae deletion strains, locus YNL197C, strain WHI3, hits give low values 1.01 | S. cerevisiae deletion strains, locus YNL209W, strain ssb2, hits give low values 0.985 | S. cerevisiae deletion strains, locus YNL224C, strain SQS1, hits give low values 1.01 | S. cerevisiae deletion strains, locus YNL233W, strain BNI4, hits give low values 1.03 | S. cerevisiae deletion strains, locus YNL248C, strain rpa49, hits give low values 0.968 | S. cerevisiae deletion strains, locus YNL250W, strain rad50, hits give low values 0.986 | S. cerevisiae deletion strains, locus YNL271C, strain bni1, hits give low values 0.96 | S. cerevisiae deletion strains, locus YNL298W, strain CLA4, hits give low values 0.969 | S. cerevisiae deletion strains, locus YNL307C, strain MCK1, hits give low values 0.976 | S. cerevisiae deletion strains, locus YNL322C, strain KRE1 (second series), hits give low values 0.982 | S. cerevisiae deletion strains, locus YNL322C, strain KRE1, hits give low values 1.01 | S. cerevisiae deletion strains, locus YNR049C, strain mso1, hits give low values 0.983 | S. cerevisiae deletion strains, locus YNR052C, strain pop2, hits give low values 0.97 | S. cerevisiae deletion strains, locus YOL006C, strain TOP1, hits give low values 1.05 | S. cerevisiae deletion strains, locus YOL012C, strain htz1 0.945 | S. cerevisiae deletion strains, locus YOL147C, strain pex11, hits give low values 0.982 | S. cerevisiae deletion strains, locus YOR001W, strain rrp6, hits give low values 1.01 | S. cerevisiae deletion strains, locus YOR061W, strain CKA2, hits give low values 0.997 | S. cerevisiae deletion strains, locus YOR069W, strain VPS5, hits give low values 0.994 | S. cerevisiae deletion strains, locus YOR070C, strain gyp1, hits give low values 1 | S. cerevisiae deletion strains, locus YOR080W, strain dia2, hits give low values 1.01 | S. cerevisiae deletion strains, locus YOR083W, strain WHI5 (second series), hits give low values 1.03 | S. cerevisiae deletion strains, locus YOR083W, strain WHI5, hits give low values 1.04 | S. cerevisiae deletion strains, locus YOR106W, strain vam3, hits give low values 1.03 | S. cerevisiae deletion strains, locus YOR136W, strain idh2, hits give low values 0.971 | S. cerevisiae deletion strains, locus YOR144C, strain elg1, hits give low values 0.982 | S. cerevisiae deletion strains, locus YOR184W, strain ser1, hits give low values 0.964 | S. cerevisiae deletion strains, locus YOR231W, strain MKK1, hits give low values 1.02 | S. cerevisiae deletion strains, locus YOR265W, strain rbl2, hits give low values 1 | S. cerevisiae deletion strains, locus YOR270C, strain vph1, hits give low values 0.972 | S. cerevisiae deletion strains, locus YOR290C, strain snf2, hits give low values 0.962 | S. cerevisiae deletion strains, locus YOR316C, strain cot1, hits give low values 0.956 | S. cerevisiae deletion strains, locus YPL051W, strain arl3, hits give low values 1.04 | S. cerevisiae deletion strains, locus YPL055C, strain LGE1, hits give low values 1.02 | S. cerevisiae deletion strains, locus YPL078C, strain atp4, hits give low values 1.01 | S. cerevisiae deletion strains, locus YPL106C, strain sse1, hits give low values 0.978 | S. cerevisiae deletion strains, locus YPL240C, strain hsp82, hits give low values 1 | S. cerevisiae deletion strains, locus YPL256C, strain CLN2, hits give low values 1.01 | S. cerevisiae deletion strains, locus YPR119W, strain clb2, hits give low values 0.961 | S. cerevisiae deletion strains, locus YPR141C, strain kar3, hits give low values 0.977 | S. cerevisiae deletion strains, locus YPR163C, strain tif3, hits give low values 0.978 | S. cerevisiae deletion strains, locus YPR167C, strain met16, hits give low values 0.976 | S. cerevisiae deletion strains, strain wtn01, hits give low values 0.985 | S. cerevisiae strains, strain wild type, hits give low values 1
